# From PubChem BioAssay
# Compounds with a hit are over-represented: about 1.8% of the library has one in this group of screens.
# 697 NFkB inh: inhibitors of PMA/ionomycin-induced NF-kB reporter, 697 cells, primary screen, B-cell NF-kB inhibitor project, cell-based, luminescence, uHTS. 330,000 compounds, 0.33% hits. 697 B-cell NF-kB luciferase reporter, 16 h. inhibition, % at 4 µM. AID 435022, 2010; in the data active means inhibition above about 35%
# Jurkat NFkB inh: inhibitors of induced NF-kB luciferase reporter, primary screen, TCR NF-kB activation inhibitor project, cell-based, luminescence, uHTS | Jurkat, PMA/ionomycin-induced NF-kB luciferase reporter | inhibition, % at 4 µM | 330,000 compounds, 0.53% hits | AID 435003, 2010; in the data active means inhibition above about 50%
# Beta apoptosis: inhibitors of cytokine-induced beta cell apoptosis, primary screen, luminescence; INS-1E cytokine-induced death, ATP luminescence, 48 h; percent of positive-control rescue, neutral wells zero; protection from apoptosis, % (test concentration not listed); 300,000 compounds, 0.8% hits; AID 435005, 2010;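 active means Every replicate reaches about 75%, or at least half do and their mean reaches it too, limit read from the data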;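 further: higher means more ATP so stronger rescue from cytokine killing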
# Gli-Sufu antag: Gli-Sufu pathway antagonists, primary screen, luciferase luminescence, Sufu-KO-LIGHT cells, uHTS | 340,000 compounds, 0.74% hits | inhibition, % at 5 µM | AID 588413, 2011 | Sufu-KO-LIGHT fibroblasts, Gli luciferase reporter luminescence;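 active means inhibition above about 55%, limit read from the data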
# Jurkat NFkB conf: PMA/ionomycin-induced NF-kB reporter inhibitors, Jurkat retest, confirmation, T-cell NF-kB inhibitor project, cell-based, luminescence, single concentration | shares compounds with Jurkat NFkB inh | 2,700 compounds, 27% hits | AID 435020, 2010 | Jurkat NF-kB luciferase, 16 h | inhibition, % at 4 µM;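 active means inhibition reaching about 45% at 4 µM in either replicate, limit read from the data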
# Hits are given with their value; - = inactive; . = no result shown.
SMILES,697 NFkB inh,Jurkat NFkB inh,Beta apoptosis,Gli-Sufu antag,Jurkat NFkB conf
Cc1ccc(NC(=O)/C(Cl)=C\c2ccccc2)cc1,-,-,-,-,-
COc1ccc2nc(C)cc(Nc3ccc(N4CCN(C)CC4)cc3)c2c1,-,74,-,-,-
N#CCC(CNc1ncc(C(F)(F)F)cc1Cl)OC(=O)c1cccc([N+](=O)[O-])c1 (configuration not stated),-,66,-,-,-
Cc1noc(C)c1COc1ccccc1C(=O)N1CCN(c2cccc(C(F)(F)F)c2)CC1,-,55.4,-,-,-
O=C1CCCCC1Oc1ccc2ccc(=O)oc2c1 (configuration not stated),-,-,-,-,.
CCN1CCN(CCCCSc2ccccc2)CC1,-,-,-,.,.
Cc1cccn2c(=O)c3cc(C(=O)NCCc4ccccc4)c(=N)n(Cc4ccco4)c3nc12,-,-,-,-,.
COc1ccc(N2CCN(S(=O)(=O)c3ccc4c(c3)CC(C)N4C(=O)C3CC3)CC2)cc1 (configuration not stated),-,-,-,-,.
O=C1COc2ccc(C(=O)COC(=O)/C=C/c3cccc(F)c3)cc2N1,-,-,-,-,.
Cc1nc2ccc(F)cc2cc1C(=O)Nc1ccc(Cl)c(Cl)c1,.,.,-,-,.
CCN(CC)CCNC(=O)c1ccc2c(c1NCCO)C(=O)c1ccccc1C2=O,-,86,116,-,47
O=Cc1cc2ccccc2nc1SCc1ccc(Cl)c(Cl)c1,-,57,-,-,-
CCN(C(=O)COC(=O)[C@H](C)N=C1NS(=O)(=O)c2ccccc21)C1CCS(=O)(=O)C1 (some centres not stated),-,-,.,-,.
N/C(=N\OC(=O)c1ccc(Cl)c([N+](=O)[O-])c1)c1ccccc1,-,-,-,-,.
c1ccc(-c2cnc(-c3ccccn3)nn2)cc1,-,-,-,-,.
Cc1ccc(/C=N/Nc2cn[nH]c(=O)n2)o1,-,-,-,-,.
COc1ccccc1-c1cc(C(=O)Nc2cc(C)nn2-c2ccccc2)no1,-,60.5,-,-,-
COc1ccccc1NC(=O)C1=C(C)NC(=O)NC1c1cccs1 (configuration not stated),-,-,-,-,.
CC(=O)c1ccc(S(=O)(=O)Nc2ccc(-c3ccc4nnc(C)n4n3)cc2)cc1,-,-,-,-,.
COC(=O)c1c(-c2cccc3ccccc23)csc1NC(=O)Cc1ccc(OC)c(OC)c1,-,53.1,-,-,-
O=C(N[C@@H](Cc1ccccc1)C(=O)CCl)OCc1ccccc1,-,83.1,-,-,47.6
CC1CCN(C(=O)CN2C(=O)NC(C)(c3ccc4ccccc4c3)C2=O)CC1 (configuration not stated),-,59,-,-,-
CCOc1ccc(N(CC(=O)Nc2ccccc2C)S(=O)(=O)c2c(C)noc2C)cc1,-,58.4,.,-,45.8
Cc1c(CNC(=O)c2cnn3c2NC(c2ccccc2)CC3C(F)(F)F)cnn1C (configuration not stated),-,-,-,-,.
CS(=O)(=O)Nc1ccc(C(=O)Nc2ccccc2Cl)cc1,-,-,-,-,.
SMILES,697 NFkB inh,Jurkat NFkB inh,Beta apoptosis,Gli-Sufu antag,Jurkat NFkB conf
O=C(Nc1ccccc1C(F)(F)F)c1ccc(CN2CCC(Cc3ccccc3)CC2)cc1,-,-,-,-,.
COc1cc(CC(NC(C)=O)C(=O)NC2CCN(c3c4c(nc5ncnn35)CCC4)CC2)cc(OC)c1 (configuration not stated),-,-,-,.,.
COc1ccc(OC)c(Nc2cc(C)nc3ccc(C)cc23)c1,-,62,-,-,-
COc1cc(-c2noc(C)c2C#Cc2ccsc2)cc(OC)c1OC,-,63,-,.,57
COC(=O)c1cccnc1NC(=S)NNC(=O)c1ccccc1,-,-,-,-,.
CC(=O)c1ccc(N2CCN(S(=O)(=O)c3ccc4c(c3)CC(C)N4C(=O)C3CC3)CC2)cc1 (configuration not stated),-,57.7,.,66.5,-
CCCCn1cnc2c(sc3nc4c(cc32)CSC(C)(C)C4)c1=O,-,-,-,-,-
Clc1ccc(Cn2ncc3c(NCc4ccccc4)ncnc32)cc1,-,56,-,-,-
Oc1ccccc1C=NNc1nc2ccccc2s1,.,.,.,-,.
O=C(OCC(=O)c1ccc[nH]1)c1ccc([N+](=O)[O-])cc1,-,-,-,-,.
CCCCCN1C=CC(=C2C(=O)c3ccccc3C2=O)C=C1,-,60,-,59,-
Cc1noc(C)c1COc1ccc(CC(=O)NCc2ccccc2)cc1,-,62,-,-,-
COc1cccc(C(=O)Nc2ccc3[nH]ncc3c2)c1,-,-,-,-,.
CCOc1cc(S(=O)(=O)N(CC)CC)ccc1Cl,-,-,-,-,.
COC(=O)CSc1nsc(SCC(=O)OC)n1,-,62,-,-,-
Cc1ccc(C)c(NC(=O)C(Sc2nc3ccccc3c(=O)n2CC(C)C)c2ccccc2)c1 (configuration not stated),-,65.0,-,.,-
Cc1sc2nc(SCC(=O)N3CCN(CCO)CC3)n(-c3ccccc3)c(=O)c2c1C,-,-,-,-,.
CCCCc1c(O)nc(SCC(=O)N2CCOCC2)n(-c2ccc(OC)cc2)c1=O,-,-,-,-,.
CC1(C)CC2CC(C)(CN2C(=O)COC(=O)CNC(=O)c2ccc(Cl)c(Cl)c2)C1 (configuration not stated),-,-,-,-,.
COc1ccc(CCNc2ncnc3[nH]ncc23)cc1OC,-,-,-,-,.
CC(=O)N1c2ccc(S(=O)(=O)N3CCC(C(=O)Nc4cccc(C)n4)CC3)cc2CC1C (configuration not stated),-,53.8,-,-,50.4
COc1cc(Nc2ccc(S(=O)(=O)N3CCN(C)CC3)cc2[N+](=O)[O-])cc(OC)c1,-,-,-,-,.
Cc1ccc(SCC(=O)N=C2NC(=O)CS2)cc1,-,-,-,-,.
COc1ccc(NS(=O)(=O)c2cc(NC(=O)c3cnc(C)cn3)ccc2N2CCCC2)cc1,-,-,-,-,.
Cc1ccc(NC(=O)CSCC(=O)NC2(C)CCS(=O)(=O)C2)cc1 (configuration not stated),-,-,-,-,.
SMILES,697 NFkB inh,Jurkat NFkB inh,Beta apoptosis,Gli-Sufu antag,Jurkat NFkB conf
CCC/C(O)=C1\C(=O)CC(C)(C)CC1=Nc1ccc(OC)cc1OC,-,62,-,-,-
COc1ccc(/C=C2\NC(=O)C(C=NCc3ccccc3)=C2O)cc1,-,-,.,-,.
COc1ccccc1CNC(=O)CS(=O)(=O)c1ccccc1,-,-,-,-,.
CC(=O)c1ccc(Nc2cc(C)nc3c(C)cccc23)cc1,-,56,-,-,-
CN1CCN(C(=O)CCCOc2cc(=O)n(C)c3ccccc23)CC1,-,-,-,-,.
N#CCC(=O)N/N=C\c1ccc(OC/C=C/c2ccccc2)cc1,-,-,-,-,.
Cc1no[n+]([O-])c1COc1ccc(/C=N/n2nnnc2N)cc1,-,50,-,-,-
COc1cc(/C=C/[N+](=O)[O-])ccc1OCc1cccc(C(=O)O)c1,-,69,.,-,-
